# Assay results taken from PMC7862700, “An all-to-all approach to the identification of sequence-specific readers for epigenetic DNA modifications on cytosine”.
# Tests used:
# Test in all cases: DAPPL (digital affinity profiling via proximity ligation, sequencing); 10 mM Tris-HCl pH 7.5, 50 mM NaCl, 1 mM DTT, 4% glycerol, room temperature, 30 min; GST-TFs on glutathione beads, 16-mer random dsDNA library, 0.1% formaldehyde crosslink after washing; high values mean tight binding
# FEV = biological target: T1, FEV (Homo sapiens, UniProt Q99581 1-238); details: protein: recombinant; tags: N-terminal GST; dsDNA, one strand shown
# T1 sequence: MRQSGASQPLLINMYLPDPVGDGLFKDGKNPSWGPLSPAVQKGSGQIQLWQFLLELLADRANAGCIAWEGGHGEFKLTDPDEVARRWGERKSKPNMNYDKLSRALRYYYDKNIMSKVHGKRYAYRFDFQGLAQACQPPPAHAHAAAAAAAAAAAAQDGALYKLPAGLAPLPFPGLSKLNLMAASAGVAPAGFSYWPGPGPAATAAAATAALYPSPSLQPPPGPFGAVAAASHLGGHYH
# How it was run: (§1)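 Human transcription factors carrying a GST fusion were produced in yeast, bound to glutathione beads, tagged with DNA barcodes and pooled together with a tag-only sample. Each pool was held with 200 nmole of a random double-stranded 16-mer DNA library in Tris/NaCl/DTT/glycerol buffer for 30 min at room temperature, then washed, crosslinked in 0.1% formaldehyde, proximity-ligated with BsaI/T4 ligase (1 h, 37 °C), PCR-amplified and sequenced on an Illumina NextSeq500. Binding signal is the read frequency of each hexamer for a given factor divided by its frequency in the tag-only sample.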
# ETV5 = ETV5 (Homo sapiens, UniProt P41161 1-510); details: protein: recombinant; tags: N-terminal GST; dsDNA, one strand shown
# ETV5, sequence (P41161 whole entry): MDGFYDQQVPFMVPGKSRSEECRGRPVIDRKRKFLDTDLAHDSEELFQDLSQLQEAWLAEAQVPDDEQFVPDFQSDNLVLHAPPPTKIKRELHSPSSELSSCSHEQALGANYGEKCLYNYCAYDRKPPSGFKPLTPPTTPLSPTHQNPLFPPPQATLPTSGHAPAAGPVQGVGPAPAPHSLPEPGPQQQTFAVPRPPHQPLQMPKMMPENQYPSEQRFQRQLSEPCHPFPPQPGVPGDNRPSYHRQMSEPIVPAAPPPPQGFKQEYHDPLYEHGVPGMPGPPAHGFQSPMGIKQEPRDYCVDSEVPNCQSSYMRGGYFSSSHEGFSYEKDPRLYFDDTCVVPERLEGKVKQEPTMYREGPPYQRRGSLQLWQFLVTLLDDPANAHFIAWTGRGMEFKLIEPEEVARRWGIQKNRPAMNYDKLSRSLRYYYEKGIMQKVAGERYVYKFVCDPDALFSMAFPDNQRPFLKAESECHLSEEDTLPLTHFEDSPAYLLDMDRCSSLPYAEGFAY
# How it was run: as §1
# HSF1 = HSF1 (Homo sapiens, UniProt Q00613 1-529); details: protein: recombinant; tags: N-terminal GST; chain copies: 3; dsDNA, one strand shown
# HSF1, sequence (Q00613 whole entry): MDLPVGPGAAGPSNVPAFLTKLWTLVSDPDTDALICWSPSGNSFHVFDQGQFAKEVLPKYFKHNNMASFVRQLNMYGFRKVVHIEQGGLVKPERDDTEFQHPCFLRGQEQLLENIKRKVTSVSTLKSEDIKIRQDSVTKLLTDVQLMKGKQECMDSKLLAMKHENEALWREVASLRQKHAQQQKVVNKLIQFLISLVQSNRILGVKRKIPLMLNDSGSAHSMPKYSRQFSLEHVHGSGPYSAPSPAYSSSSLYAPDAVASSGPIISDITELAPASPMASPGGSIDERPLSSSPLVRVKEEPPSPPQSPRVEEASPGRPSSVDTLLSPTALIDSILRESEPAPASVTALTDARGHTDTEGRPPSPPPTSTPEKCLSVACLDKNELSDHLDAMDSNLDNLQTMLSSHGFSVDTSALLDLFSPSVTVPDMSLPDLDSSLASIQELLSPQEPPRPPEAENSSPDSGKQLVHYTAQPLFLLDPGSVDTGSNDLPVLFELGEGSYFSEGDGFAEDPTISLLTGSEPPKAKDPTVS
# How it was run: as §1
# SPIC = biological target: T2, SPIC (Homo sapiens, UniProt Q8N5J4 1-248); details: protein: recombinant; tags: N-terminal GST; dsDNA, one strand shown
# T2 sequence: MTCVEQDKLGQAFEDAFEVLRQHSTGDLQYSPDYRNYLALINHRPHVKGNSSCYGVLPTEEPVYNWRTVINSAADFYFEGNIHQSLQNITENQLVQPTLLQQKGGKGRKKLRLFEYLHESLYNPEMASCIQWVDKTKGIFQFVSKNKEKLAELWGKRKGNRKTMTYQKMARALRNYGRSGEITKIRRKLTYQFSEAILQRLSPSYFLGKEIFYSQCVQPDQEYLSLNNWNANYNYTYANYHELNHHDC
# How it was run: as §1
# ELF4 = ELF4 (Homo sapiens, UniProt Q99607 1-663); details: protein: recombinant; tags: N-terminal GST; dsDNA, one strand shown
# ELF4, sequence (Q99607 whole entry): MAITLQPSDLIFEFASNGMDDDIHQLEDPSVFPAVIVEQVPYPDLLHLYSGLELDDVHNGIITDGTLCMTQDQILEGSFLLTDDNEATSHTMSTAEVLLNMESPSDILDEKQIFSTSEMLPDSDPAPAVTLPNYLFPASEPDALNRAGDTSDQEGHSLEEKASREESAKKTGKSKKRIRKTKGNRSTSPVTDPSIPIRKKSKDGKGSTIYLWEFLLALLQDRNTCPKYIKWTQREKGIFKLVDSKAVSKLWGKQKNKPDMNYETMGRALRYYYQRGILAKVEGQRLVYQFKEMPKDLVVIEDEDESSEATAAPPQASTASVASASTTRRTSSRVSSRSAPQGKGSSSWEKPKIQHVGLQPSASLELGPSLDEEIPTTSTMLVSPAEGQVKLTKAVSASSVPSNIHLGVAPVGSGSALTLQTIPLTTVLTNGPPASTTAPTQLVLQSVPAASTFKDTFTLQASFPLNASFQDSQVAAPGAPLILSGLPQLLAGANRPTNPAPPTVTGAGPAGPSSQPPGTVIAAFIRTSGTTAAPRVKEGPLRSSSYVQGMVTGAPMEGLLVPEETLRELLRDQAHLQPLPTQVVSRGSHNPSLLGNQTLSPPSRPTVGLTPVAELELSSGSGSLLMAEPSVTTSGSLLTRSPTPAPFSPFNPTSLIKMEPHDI
# How it was run: as §1
# ELK4 = biological target: T3, ELK4 (Homo sapiens, UniProt P28324-2 1-405); details: protein: recombinant; tags: N-terminal GST; dsDNA, one strand shown
# T3 sequence: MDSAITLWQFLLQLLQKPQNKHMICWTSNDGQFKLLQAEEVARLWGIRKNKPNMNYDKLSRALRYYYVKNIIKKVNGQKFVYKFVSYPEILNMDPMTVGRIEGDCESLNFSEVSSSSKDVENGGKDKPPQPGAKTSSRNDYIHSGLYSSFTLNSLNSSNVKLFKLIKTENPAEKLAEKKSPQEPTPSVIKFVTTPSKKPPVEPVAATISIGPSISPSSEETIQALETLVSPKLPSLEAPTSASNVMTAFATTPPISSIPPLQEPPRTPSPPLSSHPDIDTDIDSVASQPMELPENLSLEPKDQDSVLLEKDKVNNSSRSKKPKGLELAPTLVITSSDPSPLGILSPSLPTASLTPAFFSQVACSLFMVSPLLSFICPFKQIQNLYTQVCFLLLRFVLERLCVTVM
# How it was run: as §1
# ETV2 = biological target: T4, ETV2 (Homo sapiens, UniProt O00321 1-342); details: protein: recombinant; tags: N-terminal GST; dsDNA, one strand shown
# T4 sequence: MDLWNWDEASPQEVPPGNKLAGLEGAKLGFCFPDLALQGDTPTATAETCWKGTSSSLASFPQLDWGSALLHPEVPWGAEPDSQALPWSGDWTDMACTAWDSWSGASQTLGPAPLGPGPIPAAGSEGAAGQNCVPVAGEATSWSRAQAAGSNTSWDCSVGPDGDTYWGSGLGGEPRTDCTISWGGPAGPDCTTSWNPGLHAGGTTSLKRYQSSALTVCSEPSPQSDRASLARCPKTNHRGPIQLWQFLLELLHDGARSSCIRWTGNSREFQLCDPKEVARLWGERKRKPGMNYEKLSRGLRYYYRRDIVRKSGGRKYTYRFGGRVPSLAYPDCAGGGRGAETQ
# How it was run: as §1
# ELF3 = biological target: T5, ELF3 (Homo sapiens, UniProt P78545 1-371); details: protein: recombinant; tags: N-terminal GST; dsDNA, one strand shown
# T5 sequence: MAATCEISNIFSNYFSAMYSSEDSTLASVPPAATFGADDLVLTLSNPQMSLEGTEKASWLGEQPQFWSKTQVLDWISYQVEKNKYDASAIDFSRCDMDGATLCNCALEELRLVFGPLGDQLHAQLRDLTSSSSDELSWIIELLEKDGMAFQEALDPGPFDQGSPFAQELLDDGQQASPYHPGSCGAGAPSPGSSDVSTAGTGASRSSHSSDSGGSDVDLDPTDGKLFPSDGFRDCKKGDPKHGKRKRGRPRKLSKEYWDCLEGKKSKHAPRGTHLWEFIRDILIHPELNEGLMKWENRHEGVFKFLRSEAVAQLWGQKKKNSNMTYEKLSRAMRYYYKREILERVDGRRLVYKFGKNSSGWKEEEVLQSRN
# How it was run: as §1
# CRX = CRX (Homo sapiens, UniProt O43186 1-299); details: protein: recombinant; tags: N-terminal GST; dsDNA, one strand shown
# CRX, sequence (O43186 whole entry): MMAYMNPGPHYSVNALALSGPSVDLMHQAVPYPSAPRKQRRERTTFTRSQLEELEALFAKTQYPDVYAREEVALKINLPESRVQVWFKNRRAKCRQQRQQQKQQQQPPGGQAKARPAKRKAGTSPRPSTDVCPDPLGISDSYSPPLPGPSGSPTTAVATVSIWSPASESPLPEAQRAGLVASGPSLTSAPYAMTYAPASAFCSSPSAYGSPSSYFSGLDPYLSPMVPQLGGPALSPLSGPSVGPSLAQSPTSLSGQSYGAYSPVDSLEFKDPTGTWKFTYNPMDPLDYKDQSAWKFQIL
# How it was run: as §1
# ETV1 = ETV1 (Homo sapiens, UniProt P50549 1-477); details: protein: recombinant; tags: N-terminal GST; dsDNA, one strand shown
# ETV1, sequence (P50549 whole entry): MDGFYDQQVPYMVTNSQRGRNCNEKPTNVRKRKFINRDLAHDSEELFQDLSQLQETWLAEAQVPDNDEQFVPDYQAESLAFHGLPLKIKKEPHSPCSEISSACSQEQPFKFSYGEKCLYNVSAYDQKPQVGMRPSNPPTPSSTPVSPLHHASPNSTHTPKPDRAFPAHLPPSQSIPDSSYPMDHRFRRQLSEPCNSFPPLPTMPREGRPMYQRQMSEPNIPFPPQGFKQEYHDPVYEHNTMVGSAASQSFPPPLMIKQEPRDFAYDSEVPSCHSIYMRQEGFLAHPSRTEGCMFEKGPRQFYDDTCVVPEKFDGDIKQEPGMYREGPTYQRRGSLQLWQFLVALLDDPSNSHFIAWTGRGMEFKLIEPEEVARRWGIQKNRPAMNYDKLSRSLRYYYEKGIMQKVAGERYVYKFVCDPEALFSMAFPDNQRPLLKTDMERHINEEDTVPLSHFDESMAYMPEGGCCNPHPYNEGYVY
# How it was run: as §1
# ERF = biological target: T6, ERF (Homo sapiens, UniProt P50548 1-548); details: protein: recombinant; tags: N-terminal GST; dsDNA, one strand shown
# T6 sequence: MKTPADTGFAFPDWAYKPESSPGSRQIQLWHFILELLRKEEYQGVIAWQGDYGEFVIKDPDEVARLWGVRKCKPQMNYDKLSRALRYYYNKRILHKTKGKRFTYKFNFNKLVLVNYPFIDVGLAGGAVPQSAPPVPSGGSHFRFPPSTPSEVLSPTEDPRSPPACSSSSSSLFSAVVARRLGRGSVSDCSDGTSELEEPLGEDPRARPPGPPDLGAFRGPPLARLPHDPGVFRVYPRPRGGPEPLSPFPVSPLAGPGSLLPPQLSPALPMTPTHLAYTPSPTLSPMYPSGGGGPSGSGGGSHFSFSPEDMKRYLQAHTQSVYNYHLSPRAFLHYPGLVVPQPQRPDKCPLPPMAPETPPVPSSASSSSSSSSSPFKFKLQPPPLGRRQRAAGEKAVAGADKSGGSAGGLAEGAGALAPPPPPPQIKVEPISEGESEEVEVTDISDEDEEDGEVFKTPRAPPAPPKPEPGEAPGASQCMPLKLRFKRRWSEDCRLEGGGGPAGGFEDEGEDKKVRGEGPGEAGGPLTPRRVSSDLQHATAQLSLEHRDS
# How it was run: as §1
# ETV3L = biological target: T7, ETV3L (Homo sapiens, UniProt Q6ZN32 1-361); details: protein: recombinant; tags: N-terminal GST; dsDNA, one strand shown
# T7 sequence: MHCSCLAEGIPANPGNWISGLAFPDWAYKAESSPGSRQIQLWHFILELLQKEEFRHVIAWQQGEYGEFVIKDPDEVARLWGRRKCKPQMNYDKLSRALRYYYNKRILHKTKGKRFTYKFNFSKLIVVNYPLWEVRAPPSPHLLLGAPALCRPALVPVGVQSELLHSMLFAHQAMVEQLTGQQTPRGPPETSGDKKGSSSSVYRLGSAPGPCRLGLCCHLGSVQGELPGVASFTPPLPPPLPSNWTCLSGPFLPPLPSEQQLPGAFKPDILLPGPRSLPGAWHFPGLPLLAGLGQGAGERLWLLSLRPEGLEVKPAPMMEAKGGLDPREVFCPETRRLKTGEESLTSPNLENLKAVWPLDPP
# How it was run: as §1
# ETS2 = biological target: T8, ETS2 (Homo sapiens, UniProt P15036 1-469); details: protein: recombinant; tags: N-terminal GST; dsDNA, one strand shown
# T8 sequence: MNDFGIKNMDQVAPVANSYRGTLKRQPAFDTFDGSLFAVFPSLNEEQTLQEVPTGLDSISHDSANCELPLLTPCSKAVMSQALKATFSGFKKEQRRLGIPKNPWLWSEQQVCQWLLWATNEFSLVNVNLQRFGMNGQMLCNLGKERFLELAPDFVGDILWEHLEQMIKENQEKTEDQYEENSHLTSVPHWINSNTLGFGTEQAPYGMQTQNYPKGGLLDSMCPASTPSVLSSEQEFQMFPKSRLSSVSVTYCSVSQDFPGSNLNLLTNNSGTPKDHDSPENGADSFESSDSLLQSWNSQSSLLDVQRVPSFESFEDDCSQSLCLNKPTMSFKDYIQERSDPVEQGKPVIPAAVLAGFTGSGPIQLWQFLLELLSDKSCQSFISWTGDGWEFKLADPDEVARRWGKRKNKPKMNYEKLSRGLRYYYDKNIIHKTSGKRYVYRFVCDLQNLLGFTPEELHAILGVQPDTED
# How it was run: as §1
# SPDEF = biological target: T9, SPDEF (Homo sapiens, UniProt O95238 1-335); details: protein: recombinant; tags: N-terminal GST; dsDNA, one strand shown
# T9 sequence: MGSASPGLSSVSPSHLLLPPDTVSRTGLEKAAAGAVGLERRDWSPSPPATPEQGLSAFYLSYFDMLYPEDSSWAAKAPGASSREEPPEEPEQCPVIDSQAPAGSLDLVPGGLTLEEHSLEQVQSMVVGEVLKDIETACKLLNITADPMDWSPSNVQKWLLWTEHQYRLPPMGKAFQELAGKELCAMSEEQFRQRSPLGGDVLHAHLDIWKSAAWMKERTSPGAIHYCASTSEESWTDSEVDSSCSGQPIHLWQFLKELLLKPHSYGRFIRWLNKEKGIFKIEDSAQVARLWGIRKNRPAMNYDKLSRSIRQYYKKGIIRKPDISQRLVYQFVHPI
# How it was run: as §1
# ETV7 = biological target: T10, ETV7 (Homo sapiens, UniProt Q9Y603 1-341); details: protein: recombinant; tags: N-terminal GST; dsDNA, one strand shown
# T10 sequence: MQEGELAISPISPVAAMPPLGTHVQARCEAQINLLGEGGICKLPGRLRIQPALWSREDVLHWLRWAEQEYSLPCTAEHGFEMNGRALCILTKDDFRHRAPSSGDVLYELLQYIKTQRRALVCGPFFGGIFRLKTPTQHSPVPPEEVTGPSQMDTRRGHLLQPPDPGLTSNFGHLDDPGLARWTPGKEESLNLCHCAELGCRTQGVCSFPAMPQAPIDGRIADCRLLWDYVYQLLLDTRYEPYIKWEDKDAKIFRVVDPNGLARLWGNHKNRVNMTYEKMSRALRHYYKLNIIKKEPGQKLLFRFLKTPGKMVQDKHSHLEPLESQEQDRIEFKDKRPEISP
# How it was run: as §1
# ELF5 = biological target: T11, ELF5 (Homo sapiens, UniProt Q9UKW6-2 1-255); details: protein: recombinant; tags: N-terminal GST; dsDNA, one strand shown
# T11 sequence: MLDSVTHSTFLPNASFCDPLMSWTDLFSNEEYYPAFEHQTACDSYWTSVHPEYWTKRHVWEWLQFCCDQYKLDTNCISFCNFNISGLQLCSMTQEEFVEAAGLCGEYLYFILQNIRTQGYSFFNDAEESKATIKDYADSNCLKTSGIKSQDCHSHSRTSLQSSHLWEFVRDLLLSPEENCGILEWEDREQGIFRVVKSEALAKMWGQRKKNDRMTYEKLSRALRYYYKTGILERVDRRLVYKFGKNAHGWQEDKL
# How it was run: as §1
# ETV3 = biological target: T12, ETV3 (Homo sapiens, UniProt P41162-2 1-143); details: protein: recombinant; tags: N-terminal GST; dsDNA, one strand shown
# T12 sequence: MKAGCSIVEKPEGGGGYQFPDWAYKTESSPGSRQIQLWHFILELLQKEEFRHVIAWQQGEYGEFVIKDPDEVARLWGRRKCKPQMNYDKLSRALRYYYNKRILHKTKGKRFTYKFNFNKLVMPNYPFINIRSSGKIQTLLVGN
# How it was run: as §1
# ETV6 = ETV6 (Homo sapiens, UniProt P41212 1-452); details: protein: recombinant; tags: N-terminal GST; dsDNA, one strand shown
# ETV6, sequence (P41212 whole entry): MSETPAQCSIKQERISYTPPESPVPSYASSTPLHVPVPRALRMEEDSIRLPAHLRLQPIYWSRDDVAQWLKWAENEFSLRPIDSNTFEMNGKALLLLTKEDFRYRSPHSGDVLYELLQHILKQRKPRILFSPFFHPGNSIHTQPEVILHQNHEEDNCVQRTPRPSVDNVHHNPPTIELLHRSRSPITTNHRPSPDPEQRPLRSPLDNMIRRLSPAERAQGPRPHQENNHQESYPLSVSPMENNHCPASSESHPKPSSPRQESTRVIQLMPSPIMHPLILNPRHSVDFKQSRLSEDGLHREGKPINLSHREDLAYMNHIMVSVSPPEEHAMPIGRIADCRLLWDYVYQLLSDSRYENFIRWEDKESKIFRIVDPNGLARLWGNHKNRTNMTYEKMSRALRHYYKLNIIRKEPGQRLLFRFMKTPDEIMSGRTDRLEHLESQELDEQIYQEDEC
# How it was run: as §1
sequence,measurement,setting,value
AATCAC,binding signal,FEV,"1.09 fold enrichment (6-mer frequency, TF over GST control)"
same,binding signal,ETV5,"1.14 fold enrichment (6-mer frequency, TF over GST control)"
same,binding signal,HSF1,"1.08 fold enrichment (6-mer frequency, TF over GST control)"
same,binding signal,SPIC,"1.08 fold enrichment (6-mer frequency, TF over GST control)"
same,binding signal,ELF4,"1.09 fold enrichment (6-mer frequency, TF over GST control)"
same,binding signal,ELK4,"1.11 fold enrichment (6-mer frequency, TF over GST control)"
same,binding signal,ETV2,"1.18 fold enrichment (6-mer frequency, TF over GST control)"
same,binding signal,ELF3,"1.12 fold enrichment (6-mer frequency, TF over GST control)"
same,binding signal,CRX,"1.3 fold enrichment (6-mer frequency, TF over GST control)"
same,binding signal,ETV1,"1.08 fold enrichment (6-mer frequency, TF over GST control)"
same,binding signal,ERF,"1.05 fold enrichment (6-mer frequency, TF over GST control)"
same,binding signal,ETV3L,"1.12 fold enrichment (6-mer frequency, TF over GST control)"
same,binding signal,ETS2,"1.06 fold enrichment (6-mer frequency, TF over GST control)"
same,binding signal,SPDEF,"1.05 fold enrichment (6-mer frequency, TF over GST control)"
same,binding signal,ETV7,"1.02 fold enrichment (6-mer frequency, TF over GST control)"
same,binding signal,ELF5,"1.09 fold enrichment (6-mer frequency, TF over GST control)"
same,binding signal,ETV3,"1.07 fold enrichment (6-mer frequency, TF over GST control)"
same,binding signal,ETV6,"1.09 fold enrichment (6-mer frequency, TF over GST control)"
